Screen size: about 330,000 compounds; about 4,900 (1.5%) were called active.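 The calls were made as follows: active = inhibition above about 50% at the single test dose (limit read from the data); inactive = the rest.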 The full list was thinned out, with actives kept by preference.

The target in the assay is Sentrin-specific protease 7 (Homo sapiens) (UniProt Q9BQF6). Nature of the assay: SENP7 protease inhibitors, primary screen, biochemical, luminescence, uHTS (AID 434973).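 Also: plate controls were DMSO with enzyme for no effect and no enzyme buffer wells for full effect.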 As to conditions: recombinant SENP7, Z-RLRGG-aminoluciferin luminescence, 40 min; at 5 µM; active compounds read high.
For the compound `NCC(O)c1ccc(O)cc1` (stereo not given), the inhibition is -7.28% (inactive). As to `COc1cc(Cn2c(N)c(C(=O)NCc3ccco3)c3nc4ccccc4nc32)cc(OC)c1OC`, the inhibition is 80.7% (active). Consider `Cc1ccc(C)c(NC2=NCCCS2)c1`, for which the inhibition is 5.92% (inactive). On to `CCOC(=O)c1c(N)n(CCN2CCOCC2)c2nc3ccccc3nc12`, for which the inhibition is 0.976% (inactive). In the case of `COc1cccc(-c2nc3ccc(N4CCN(C)CC4)cc3[nH]2)c1`, the inhibition is 57.6% (active). In the case of `CCOC(=O)C(O)(c1ccc(N)c(OC)c1)C(F)(F)F` (stereo not given), the inhibition is 3.48% (inactive). Turning to `CN1CCN(c2cc(N3CCNCC3)ccc2[N+](=O)[O-])CC1`, the inhibition is 6.98% (inactive). `Cc1nc2ccc(N3CCN(C)CC3)cc2nc1C`: the inhibition is -4.82% (inactive). Consider `CCOC(=O)c1c(N)n(Cc2ccccc2)c2nc3ccccc3nc12`, for which the inhibition is 13% (inactive). In the case of `COc1ccc(N=Cc2c(O)n(C)c(=O)[nH]c2=O)cc1`, the inhibition is 22.6% (inactive).

(Values after PubChem BioAssay AID434973 (Sanford-Burnham Center for Chemical Genomics, 2010).)
